Broadly, the AC50 is the concentration giving half of the maximal activity seen.

Each structure is given as a SMILES string. Inconclusive results are not listed. Activity calls are given as the source filed them. The calls were made as follows: active = hit-call score of the fitted dose curve at least 0.9, where 1 is the maximum; inconclusive = response in the unintended direction; inactive = score below 0.9.

Ratio of Nucleoli Translocation and Cytoplasm, AR (gene 367), sequence (P10275 whole entry, looked up, the tested form may be a part): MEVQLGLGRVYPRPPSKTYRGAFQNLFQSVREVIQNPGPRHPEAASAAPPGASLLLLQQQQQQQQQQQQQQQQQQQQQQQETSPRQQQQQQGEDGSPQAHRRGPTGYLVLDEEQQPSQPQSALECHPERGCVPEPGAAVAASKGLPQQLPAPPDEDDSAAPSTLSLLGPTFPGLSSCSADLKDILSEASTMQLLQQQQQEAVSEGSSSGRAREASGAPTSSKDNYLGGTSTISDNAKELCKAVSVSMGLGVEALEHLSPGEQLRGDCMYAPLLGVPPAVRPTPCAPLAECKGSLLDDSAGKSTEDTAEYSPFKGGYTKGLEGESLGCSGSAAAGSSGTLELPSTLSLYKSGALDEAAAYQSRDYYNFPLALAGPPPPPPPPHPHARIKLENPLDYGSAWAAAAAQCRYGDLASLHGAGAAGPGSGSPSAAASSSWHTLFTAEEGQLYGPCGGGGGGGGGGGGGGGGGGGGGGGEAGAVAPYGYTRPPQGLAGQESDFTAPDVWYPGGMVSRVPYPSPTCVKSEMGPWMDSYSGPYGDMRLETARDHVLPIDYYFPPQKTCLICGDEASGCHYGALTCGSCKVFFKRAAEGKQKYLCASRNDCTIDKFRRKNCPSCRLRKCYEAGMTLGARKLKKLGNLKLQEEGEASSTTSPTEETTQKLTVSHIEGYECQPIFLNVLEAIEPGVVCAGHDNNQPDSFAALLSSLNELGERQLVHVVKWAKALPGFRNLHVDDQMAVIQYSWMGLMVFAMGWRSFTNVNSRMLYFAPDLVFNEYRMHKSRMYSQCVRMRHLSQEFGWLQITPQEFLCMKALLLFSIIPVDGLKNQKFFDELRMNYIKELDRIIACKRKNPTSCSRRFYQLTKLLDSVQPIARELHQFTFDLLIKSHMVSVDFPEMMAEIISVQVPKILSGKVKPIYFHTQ

The experiment concerns the target Ratio of Nucleoli Translocation and Cytoplasm, AR (gene 367) (UniProt P10275). As to the kind of experiment: UPITT_HCI_U2OS_AR_TIF2_Nucleoli_Cytoplasm_Ratio_Agonist: University of Pittsburgh U2OS Androgen Receptor-Transcriptional Intermediary Factor 2 (AR-TIF2) Agonism High Content Imaging Assay for Ratio of Nucleoli Translocation and Cytoplasm (AID 2284000).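 Also: hits raise the red nucleolar to cytoplasm ratio above vehicle.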 From the text: UPITT_AR_TIF2_PPIB is a cell-based, high-content imaging assay that uses U2OS, a human osteosarcoma cell line, expressing a human androgen receptor fused to red fluorescent protein and the coactivator TIF2 fused to green fluorescent protein. UPITT_HCI_U2OS_AR_TIF2_Nucleoli_Cytoplasm_Ratio_Agonist is one of four assay components measured from the UPITT_AR_TIF2_PPIB assay. It is designed to make measurements of the ratio of red fluorescence localized in the nucleolar region of the cell nucleus to red fluorescence localized in the cytoplasm as detected with high-content fluorescent imaging.Data from the assay component UPITT_HCI_U2OS_AR_TIF2_Nucleoli_Cytoplasm_Ratio_Agonist was analyzed into 1 assay endpoint. This assay endpoint, UPITT_HCI_U2OS_AR_TIF2_Nucleoli_Cytoplasm_Ratio_Agonist, was analyzed in the positive analysis fitting direction relative to DMSO as the baseline of activity. Using a type of binding reporter, measures of receptor for gain-of-signal activity can be used to understand the binding at the pathway-level as it relates to the gene AR.
Daughter plates containing 2 uL of 10 mM compounds in DMSO were prepared and replicated from the 384-well Library of Pharmacologically Active Compounds (LOPAC) master plates using the Bravo outfitted with a 384-well transfer head. Aluminum adhesive plate seals were applied with an Abgene Seal-IT 100 (Rochester, NY) plate sealer, and the plates were stored at -20 C in a Matrical MatriMinistore (Spokane, WA) automated compound storage and retrieval system. For screening, LOPAC daughter plates were withdrawn from -20C storage, thawed to ambient temperature, centrifuged 1-2 min at 50 g, and the plate seals were removed before the transfer of 98 uL of serum-free tissue culture medium (SFM) into wells using the BioTek Microflo liquid handler (BioTek, Winooski, VT) to generate a 200 uM intermediate stock concentration of library compounds (2.0% DMSO). The diluted compounds were mixed by repeated aspiration and dispensation using a 384-well P30 dispensing head on the Evolution P3 (EP3) liquid handling platform (PerkinElmer, Waltham, MA) and then 5 uL of diluted compounds was transferred to the wells of assay plates. In the LOPAC screen, compounds were individually tested at a final concentration of 20 uM (0.2% DMSO). After the diluted compounds had been transferred from the daughter plates to the primary HCS assay plates, aluminum adhesive plate seals were applied and the diluted daughter plates were stored frozen at -20C. To confirm active compounds identified in the primary screen, we withdrew the LOPAC daughter plates containing the 200 uM intermediate concentration of library compounds (2.0% DMSO) from -20C storage, thawed them to ambient temperature, centrifuged them for 1-2 min at 50 g, and removed the plate seals. A work list was generated to direct the Multiprobe Janus liquid handling platform (PerkinElmer) to cherry pick 75 uL from the wells of the diluted daughter plates that were flagged active in the primary screen and to reformat these into a 384-well plate hit confirmation daughter plate. Five microliters of primary HCS active compounds was then transferred into triplicate wells of assay plates using a 384-well P30 dispensing head on the Evolution P3 (EP3) liquid handling platform (PerkinElmer). […] Daughter plates containing 2 uL of the serially diluted compounds in DMSO were prepared and replicated from the 384-well serial dilution master plates using the Bravo outfitted with a 384-well transfer head. Aluminum adhesive plate seals were applied and plates were stored at -20C. For testing in the bioassays, daughter plates were withdrawn from -20C storage, thawed to ambient temperature, centrifuged for 1-2 min at 50 g, and the plate seals were removed before the transfer of 38 uL of SFM into wells using the BioTek Microflo liquid handler (BioTek) to generate an intermediate stock concentration of library compounds ranging from 1.95 to 500 uM (5.0% DMSO). […]
Turning to `c1cc2c3c(cccc3c1)CC2`, the result was inactive.
Same read-out and setting: for `CCCCN(CC)C(=O)SCCC` the value was “inactive”.
As to `CCCCCCCc1ccc(O)cc1`, the AC50 is 28.9 µM (active).
As for `[N-]=[N+]=[N-]`, the outcome was inactive.
In the case of `CCCCC(CC)COP(=O)(Oc1ccccc1)Oc1ccccc1` (configuration not stated), the result was inactive.
On the same count and under the same terms, as for `CC1(C)CN=C(NN=C(/C=C/c2ccc(C(F)(F)F)cc2)/C=C/c2ccc(C(F)(F)F)cc2)NC1`, the entry is “inactive”; as for `O=P(OCC(Br)CBr)(OCC(Br)CBr)OCC(Br)CBr` (configuration not stated), “inactive”; as for `ClC(Cl)=C(c1ccc(Cl)cc1)c1ccccc1Cl`, “inactive”.
On to `ClC1=C(Cl)C2(Cl)C3C(Cl)C(Cl)CC3C1(Cl)C2(Cl)Cl` (configuration not stated), for which the result was inactive.
Same read-out and setting: as for `CCN(CC)c1ccccc1`, the entry is “inactive”; as for `CO/N=C(/C(=O)OC)c1ccccc1COc1ccccc1C`, “inactive”; as for `CCNc1nc(Cl)nc(NC(C)(C)C)n1`, “inactive”.

These data come from PubChem BioAssay (EPA / NIEHS).
